Assay outcomes from PubChem BioAssay.
This is a sample that favours compounds with a hit; in the whole collection about 2.9% have one here.
ERb SRC1 inh: inhibitors of ERβ-SRC1 coactivator interaction, primary screen, biochemical, TR-FRET, ERβ LBD, SRC-1 peptide; Estrogen receptor beta (Homo sapiens), Q92731; TR-FRET ER-beta LBD / SRC1-Cy5 peptide binding; receptor agonist-loaded with 1 µM estradiol; inhibition, % at 25.6 µM; 86,000 compounds, 1.3% hits;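 active = compounds whose percent inhibition of the receptor-coactivator binding signal exceeds about 50% in the single-dose screen, limit read from the data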;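 also: 0% = receptor plus peptide wells without compound and 100% = peptide-only wells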
Calb biofilm kill: clotrimazole potentiators killing Candida biofilms, primary screen, with clotrimazole, Alamar Blue; C. albicans biofilm + clotrimazole; inhibition, % at 6 µM; 85,000 compounds, 0.14% hits; AID 834, 2007;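 active = inhibition above 20%; inactive = inhibition below 20%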;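 also: preformed 24 hr biofilms exposed to compound for 48 hr; 0% = biofilm without compound and 100% = blank killed by clotrimazole plus chlorhexidine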
HePTP inhibitor: inhibitors of human HePTP phosphatase, primary screen, biochemical, absorbance, leukemia target. inhibition, % at 20 µM. 110,000 compounds, 0.64% hits. AID 521, 2006. recombinant HePTP phosphatase activity, OD absorbance. Tyrosine-protein phosphatase non-receptor type 7 (Homo sapiens), P35236; in the data active = inhibition above about 50%;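 also: plate controls were vehicle for no effect and reference inhibitor for full effect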
ERa coact inh: ERα–SRC-1 coactivator interaction inhibitors, primary screen, biochemical, TR-FRET, ERα LBD, estradiol-bound | Estrogen receptor (Homo sapiens), P03372 | TR-FRET ER-alpha LBD / SRC-1 peptide | inhibition, % at 25.6 µM | 86,000 compounds, 1.7% hits | AID 629, 2007; in the data active = inhibition above about 50%;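 also: 0% = receptor plus peptide control and 100% = peptide only without receptor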
ERa SRC1 pot: enhancers of ERα–SRC-1 coactivator binding, primary screen, biochemical, TR-FRET, ERα LBD, low estradiol | AID 639, 2007 | Estrogen receptor (Homo sapiens), P03372 | 86,000 compounds, 1.3% hits | coactivator binding (% of control), % at 25.6 µM | TR-FRET ERalpha-LBD/SRC-Cy5 coactivator binding, 2 h; 100 = basal binding, no effect; in the data active = activity above about 200%;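 also: binding measured in presence of low estradiol as agonist stimulus; 0% = peptide alone without receptor and 100% = receptor with peptide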
Smad3 FoxH1 inh: Smad3/FoxH1 peptide binding inhibitors, primary screen, biochemical, TR-FRET. Mothers against decapentaplegic homolog 3 (Homo sapiens), P84022. TR-FRET Smad3/Dy647-FoxH1 peptide binding, europium anti-His. inhibition, % at 25 µM. 88,000 compounds, 0.29% hits;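 active = compounds that reduce the energy-transfer binding signal between the protein and its labelled peptide by more than half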;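 also: 0% = Smad3 plus labelled peptide maximal FRET and 100% = peptide-only background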
Target sequence (P84022 whole entry, looked up): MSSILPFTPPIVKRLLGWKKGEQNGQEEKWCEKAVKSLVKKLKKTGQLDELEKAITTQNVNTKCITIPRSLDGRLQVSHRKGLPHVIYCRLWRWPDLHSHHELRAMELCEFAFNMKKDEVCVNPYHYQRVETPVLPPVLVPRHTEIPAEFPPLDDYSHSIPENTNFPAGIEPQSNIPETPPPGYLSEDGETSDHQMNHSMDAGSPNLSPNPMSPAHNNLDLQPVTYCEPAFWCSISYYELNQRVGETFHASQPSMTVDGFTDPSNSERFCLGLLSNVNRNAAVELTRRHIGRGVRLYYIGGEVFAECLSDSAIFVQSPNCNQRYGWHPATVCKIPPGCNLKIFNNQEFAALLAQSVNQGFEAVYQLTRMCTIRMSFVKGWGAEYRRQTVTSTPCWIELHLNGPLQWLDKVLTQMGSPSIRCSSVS
The depositor's hits bear a star; . = no result shown; ! = not confirmed by another sample; [ ] = remark or other dose.

SMILES	ERb SRC1 inh	Calb biofilm kill	HePTP inhibitor	ERa coact inh	ERa SRC1 pot	Smad3 FoxH1 inh
O=C(c1ccc2c(c1)OCO2)N1CCN(c2ccccc2)CC1	-6.4	9.3	5.5	-7.8	101.8	12.7
Brc1cccc(-c2nnc(-c3ccccc3)o2)c1	3.1	0.1	4.2	11.5	107.7	-6.3
CCn1cc(C(=O)Nc2ccccc2C(=O)OC)c(=O)c2ccc(C)nc21	-3.4	7.8	5.2	-9.4	98.7	1.4
Cc1cc(-c2nc3cccnc3s2)ccc1NS(=O)(=O)c1ccc2c(c1)OCCO2	15.9	10.6	.	9.9	204.1*[fluorescence artefact?]	3.0
Cc1ccccc1NC(=O)C(=O)NNC(=O)COc1ccc(Cl)cc1	.	.	6.8	.	.	.
COc1ccc(CN2C(=O)c3cccnc3C2O)cc1 (stereo not drawn)	8.1	6.1	.	-5.5	394.5*[fluorescence artefact?]	10.0
COC(=O)c1cc(NC2c3ncccc3C(=O)N2Cc2ccccc2)cc(C(=O)OC)c1 (stereo not drawn)	-9.4	-3.8	0.5	-6.3	112.8	-7.2
CCOC(=O)CSc1nnc(Cc2cc(=O)[nH]c(=O)[nH]2)n1-c1ccc(Cl)cc1	96.3*[fluorescence artefact?]	-3.8	-7.7	-0.5	119.0	5.5
COc1cccc(/C=N/Nc2ncc(Br)cn2)c1O	.	.	-19.2	.	.	.
O=C(Nc1cccc(Oc2ccc(C(=O)O)c(C(=O)O)c2)c1)c1ccc(-c2ccccc2)cc1	.	.	102.5*	.	.	.
CC(C)NC(=O)c1ccc(CN2CCN(c3ccccc3)CC2)cc1	.	.	-2.5	.	.	.
CCC1=NN2C(=N)/C(=C/c3ccc(OCc4ccc(Br)cc4)c(OC)c3)C(=O)N=C2S1	.	.	100.6*	.	.	.
O=C1NC(=S)N/C1=C/c1ccc(-c2cc([N+](=O)[O-])ccc2Cl)o1	.	.	80.2*	.	.	.
O=C(Cn1nc(-c2ccccc2)c2ccccc2c1=O)Nc1ccc2c(c1)nc1n2CCOC1	47.3	-0.9	3.7	22.1	208.9*[fluorescence artefact?]	-10.3
CCOC(=O)/C(=C\Nc1ccccc1C(F)(F)F)Sc1ncc(C(F)(F)F)cc1Cl	-2.5	7.2	.	-6.4	90.3	-10.7
O=C(Nc1cccc2ccccc12)c1cn(-c2ccccc2)nc1-c1cccs1	-1.8	1.6	.	10.1	202.8*[fluorescence artefact?]	0.4
O=C(O)c1ccc2c(c1)C(=O)N(c1cccc(C(=O)Nc3cccc(Cl)c3)c1)C2=O	.	.	4.2	.	.	.
COc1ccc(-c2nnn(CC(=O)N3CCOCC3)n2)cc1	-5.6	5.2	.	-2.2	96.8	-5.7
Cc1nc2ncnn2c(N2CCN(C(=O)Cc3cccs3)CC2)c1C	85.3*[fluorescence artefact?]	-0.7	8.0	89.8*[fluorescence artefact?]	27.4	-18.7
C=CCNc1nc(N2CCOCC2)nc(N2CCOCC2)n1	12.4	0.4	.	11.7	91.1	1.1
Cc1ccc(N(CC2=NCCN2)c2cccc(O)c2)cc1	70.2*!	6.8	6.2	-4.3	94.3	1.0
CCOC(=O)c1ccc(N2NC(=O)/C(=C/c3ccc(C=O)cc3)C2=O)cc1	.	.	95.7*	.	.	.
COc1ccc(CCN2C(=O)C3C4C=CC(C3C2=O)C2C(=O)N(CCc3ccc(OC)c(OC)c3)C(=O)C42)cc1OC (stereo not drawn)	-5.8	-5.8	.	0.1	108.0	1.0
NC(=O)c1ccccc1N=Cc1cc(Cl)cc(Cl)c1O	.	.	-9.7	.	.	.
CCCCOC(=O)c1ccc(NC(=O)c2c(Cl)cccc2Cl)cc1	.	.	-8.4	.	.	.
SMILES	ERb SRC1 inh	Calb biofilm kill	HePTP inhibitor	ERa coact inh	ERa SRC1 pot	Smad3 FoxH1 inh
Oc1ccc(C=Nc2ccc(N3CCOCC3)cc2)c(O)c1	68.6*	6.1	0.8	57.6*	49.0	8.0
CC(=O)Nc1ccc(OCC(O)Cn2cnc3ccccc32)cc1 (stereo not drawn)	-6.7	8.5	.	-5.4	636.3*[fluorescence artefact?]	-8.1
CC(=O)NS(=O)(=O)c1ccc(NC(=O)/C=C/c2ccc(F)cc2)cc1	.	.	73.5*	.	.	.
Cc1[nH]c2ccccc2c1/C=C(/C#N)C(=O)NCc1ccccc1	.	.	1.5	.	.	.
N/C(=N\OC(=O)c1ccccc1F)c1ccc(Br)cc1	.	.	-7.6	.	.	.
CCCOC(=O)c1cc(-c2ccc(/C=C3/C(=O)N(C)C(=O)C(C#N)=C3C)o2)ccc1Cl	67.2*	11.6	.	82.7*[fluorescence artefact?]	42.5	-1.1
O=[N+]([O-])c1ccc(/C=N/Nc2nc(N3CCCCCC3)nc(N3CCCCCC3)n2)o1	95.5*[fluorescence artefact?]	8.0	.	13.6	79.7	13.7
CCOC(=O)c1ccc(-c2ccc(/C=C3/SC(=S)N(CC(=O)O)C3=O)o2)cc1	.	.	54.5*	.	.	.
O=C(Cn1nc(-c2ccc(Cl)cc2)ccc1=O)NCCCN1CCN(Cc2ccccc2)CC1	1.0	1.1	-17.5	3.0	108.3	5.5
O=C(CSc1nc2ccc(N3C(=O)c4ccccc4C3=O)cc2s1)NCCOc1ccccc1	.	.	-15.3	.	.	.
CN(C)S(=O)(=O)N(CC(=O)N(Cc1ccccc1)Cc1ccccc1)c1ccccc1	37.3	5.9	.	54.5*	110.6	-0.8
CCOC(=O)c1ccc(NC(=O)CN(c2cccc(C(F)(F)F)c2)S(C)(=O)=O)cc1	.	.	6.6	.	.	.
Nn1cnnc1N/N=C/c1cccc(I)c1	.	.	-8.0	.	.	.
CCC(=O)Oc1ccc(C/C(=N\O)c2ccc(O)cc2O)o1	78.1*[fluorescence artefact?]	-1.5	-3.1	69.6*[fluorescence artefact?]	12.6	7.9
O=c1oc2ccccc2cc1-c1nnc(-c2cccc(Br)c2)o1	35.0	8.7	-2.8	75.9*[fluorescence artefact?]	72.0	-16.6
COc1ccc(C(=O)CSc2nnc(-c3ccc(C)cc3)o2)cc1	23.8	5.8	-3.5	51.4*[fluorescence artefact?]	98.9	12.4
CCn1cc(C(=O)Nc2cccc(C(=O)OC)c2)c(=O)c2ccc(C)nc21	-3.3	2.9	8.7	-5.2	154.0	-14.2
Nc1nc(-c2ccco2)cs1	3.9	3.3	-6.8	-3.9	78.7	3.0
CC(=O)Nc1ccc(OC(=O)CC2SC(=O)NC2=O)cc1 (stereo not drawn)	56.3*	11.3	-3.7	40.7	70.1	-6.7
CC(C)CNC(=O)c1ccccc1NC(=O)Cc1ccc(Cl)cc1	.	.	1.8	.	.	.
CCOC(=O)C1=C(C)NC(=S)NC1c1ccc(Cl)cc1 (stereo not drawn)	.	.	4.6	.	.	.
COc1ccc(N2Cc3cccc(C(=O)NC(C)CCc4ccco4)c3C2=O)cc1 (stereo not drawn)	48.9	-7.6	15.6	69.3*[fluorescence artefact?]	97.6	5.4
Cc1ccc(-c2csc(NC(=O)c3ccno3)n2)cc1	75.0*	3.9	4.2	73.1*	28.6	3.0
CC1=C(SCCC#N)S/C(=C2\SC(C)=C(SCCC#N)S2)S1	53.4*	10.7	-3.9	80.5*	43.3	3.7
CCN(CC)C(=O)CSc1nc(-c2cccs2)cc(-c2cccs2)c1C#N	7.5	4.4	.	-14.5	191.1	-10.4
